HCMV inh = qHTS Assay for inhibitors of the human cytomegalovirus (HCMV); HFF cells, HCMV-luciferase reporter, 72 h; hits give low values; activity change, negative = inhibition, % at 57.5 µM; 410,000 tested, 4.5% active; in the data active = activity change below about -60%; inconclusive = no clear call, values can overlap the other calls; inactive = above about -39%
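HFF cells seeded 16 h at 37C, treated with compounds, infected with luciferase-reporter HCMV at MOI 1 PFU/cell; luciferase read at 72 h post infection, normalized to buffer-only and Salinomycin controls.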
Pf growth 96h = Primary qHTS for delayed death inhibitors of the malarial parasite plastid, 96 hour incubation | P. falciparum luciferase reporter growth, 96 h | Potency, µM (titrated, usually from 28.7 µM), actives largely listed as inhibitors | 320,000 tested, 6.9% active
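Luminescence readout: decreased luciferase signal marks inhibited growth of reporter-expressing P. falciparum in infected red cells (2% hematocrit, 0.05% parasitemia final), exposed to compound two generations (96 h, 37 C, 5% CO2).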
Sm TGR inh = qHTS Assay for the Inhibitors of Schistosoma Mansoni Peroxiredoxins; purified TGR, DTNB reduction, TNB absorbance 405 nm; Potency, µM (highest dose often 114 µM), most hits filed as inhibitors; 360,000 tested, 3% active; also: nearly all actives have a fitted effect of over 60% in size
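TGR 20 nM + NADPH 100 uM (dispensed conc.), cpd preinc 15 min RT; start with NADPH (500 uM addition) then DTNB (15 mM addition). Kinetic TNB absorbance, 405 nm filter. Four-parameter Hill fit across titration.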
SARS PLP yeast = qHTS of Yeast-based Assay for SARS-CoV PLP; S. cerevisiae expressing SARS-CoV PLpro, growth rescue; Potency, µM (top dose mostly 32.9 µM), most hits filed as activators; 330,000 tested, 0.19% active; calls by dose curve; also: nearly all actives have a fitted effect of over 55% in size
HCV inh = qHTS Assay for Inhibitors of Hepatitis C Virus (HCV). Huh7.5.1 HCVcc-Cre infection, luciferase reporter, 44 h. Potency, µM (series often up to 41.8 µM), usual class: inhibitors. 340,000 tested, 3.4% active. AID 651820, 2012
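1,000 cells/well; 4 h culture; + compound; + HCVcc-Cre (~0.5 moi); 44 h; luciferase substrate, RT 15 min; read 15 sec.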
Pf growth 48h = Primary qHTS for delayed death inhibitors of the malarial parasite plastid, 48 hour incubation. P. falciparum luciferase growth in erythrocytes, 48 h. Potency, µM (top dose mostly 28.7 µM), hits mostly inhibitors. 310,000 tested, 5.9% active. AID 504832, 2011
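Compounds are pin-transferred into medium, infected erythrocytes (2% hematocrit, 0.1% parasitemia final) are added, and plates sit one parasite generation at 37 C in 5% CO2. Detection reagent is then added and luminescence measured.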
Numbers stand for hits; - = inactive; ? = inconclusive; . = not tested or not shown; [ ] = dose if it differs, or a comment. Compounds with a hit are over-represented: about 15% of the library has one in this group of screens. Unless noted, calls follow the shape of the dose curve; as a rule, active = well fitted curve in the direction sought with a large enough effect; inconclusive = small, poorly fitted or top-dose-only effect, or another doubt; inactive = no such curve, though single readings can be large; an effect the other way counts as inactive or inconclusive.

SMILES | HCMV inh | Pf growth 96h | Sm TGR inh | SARS PLP yeast | HCV inh | Pf growth 48h
Cc1cc(C)c(NS(=O)(=O)c2ccccc2)c(C)n1 | - | . | . | . | . | .
COc1ccc2oc(=O)c(C(=O)N3CCN(C(=O)c4ccco4)CC3)cc2c1 | - | ? | 40µM | - | - | -
Cc1ccc(-n2nc3c(=O)n(CC(=O)NC4CCCCCC4)nc(C)c3c2C)cc1 | - | 13µM | - | - | - | -
COc1ccc(-c2cc(NC=O)c3ncc(-c4cccc(C(=O)NCCN(C)C)c4)n3c2)cc1 | -66 | . | . | . | . | .
COc1ccc(C(CNC(=O)c2cccc(S(=O)(=O)N3CCc4ccccc43)c2)N(C)C)cc1 (stereo unspecified) | - | . | . | - | ? | .
O=C(Nc1ccccc1-c1nnc(SCc2ccc(Cl)cc2Cl)o1)c1ccccc1 | - | 2.33µM | - | - | ? | -
COc1ccc(-c2nn(-c3ccccc3)cc2C(=O)OCC(=O)c2ccc(C)c([N+](=O)[O-])c2)cc1 | ? | ? | - | - | 7.1µM | 10µM
CC(C)C(C(=O)NC1CCCCC1)N1C(=O)C(=O)c2ccccc21 (stereo unspecified) | - | . | . | . | . | .
CN1CCN(Cc2nc3ccccc3n2C)CC1CCO (stereo unspecified) | - | - | ? | - | - | ?
COc1ccc(Nc2ncnc3c2cnn3Cc2ccc(C)cc2)cc1 | - | . | - | - | 11µM | -
CN(CCOc1ccc(Cl)c(Cl)c1)Cc1ccccc1 | - | ? | - | - | - | -
O=c1[nH]ncc2c3ccccc3n(Cc3ccc(F)cc3)c12 | ? | - | - | - | - | 3.29µM
COc1cccc(-c2nnc(-c3ccccc3NC(=O)c3cccc(C(F)(F)F)c3)o2)c1 | - | . | - | . | . | .
Cc1cc(-c2ccc(/C=N/n3cnnc3)o2)c(C)c([N+](=O)[O-])c1 | - | ? | ? | - | - | -
O=C(NCc1cccnc1)c1cccc(Cl)c1 | -61 | ? | - | - | - | -
Cc1sc2nc(C3CC3)nc(N3CCN(C(=O)c4ccc(F)cc4)CC3)c2c1C | -81 | - | - | - | ? | ?
Cc1cc2ccccn2c1C(=O)c1ccc([N+](=O)[O-])o1 | -66.1 | ? | ? | - | 11.2µM | -
COc1ccc(F)cc1S(=O)(=O)NCC(c1ccco1)S(=O)(=O)c1cccs1 (stereo unspecified) | -63 | . | 0.1µM | . | . | .
O=C(Cn1cnc([N+](=O)[O-])c1)Nc1ccc(Cl)cc1Cl | - | . | . | . | . | .
CC(C)(C)c1ccc(C(=O)Nc2ccc(NC(=O)c3ccco3)cc2)cc1 | -83 | 10µM | - | - | ? | ?
O=C(CSc1nnc(COc2ccc(Cl)cc2)n1Cc1ccco1)c1ccccc1F | - | ? | - | - | ? | -
Cc1ccc2c(c1)CCCN2C(=O)c1c(C)noc1C | - | . | - | - | - | -
COc1ccc(NC(=O)c2cc(-c3cc(Cl)ccc3C)n[nH]2)cn1 | - | . | . | . | . | .
CC(C)N(C(=O)CSc1nnc(NC(=O)C2CCC2)s1)C(C)C | - | ? | - | - | - | 6.6µM
O=c1oc2ccccc2n1CSC1=NCCS1 | -62 | - | - | - | ? | ?
SMILES | HCMV inh | Pf growth 96h | Sm TGR inh | SARS PLP yeast | HCV inh | Pf growth 48h
CC(C)CNC(=O)c1oc2ccccc2c1COc1ccccc1 | ? | 10µM | - | - | - | 12µM
Cc1ccc(C)c(S(=O)(=O)NCC(c2ccco2)S(=O)(=O)c2ccc(F)cc2)c1 (stereo unspecified) | - | . | 0.35µM | . | . | .
O=C(NCC(c1ccco1)N1CCOCC1)c1ccc(Cl)cc1 (stereo unspecified) | - | - | - | - | - | -
O=C(N/N=C/c1sc(N2CCOCC2)nc1-c1ccccc1)c1ccccc1F | . | ? | - | - | ? | ?
Cc1ccccc1CN1CCN(C(=O)c2cccc3ccccc23)CC1 | - | - | - | - | - | 12µM
CCc1ccc(N2CC(C(=O)Nc3ccccc3N3CCCC3)CC2=O)cc1 (stereo unspecified) | - | . | . | . | . | .
COc1ccccc1N(C)S(=O)(=O)c1ccc(C)c(C(=O)Nc2nccs2)c1 | - | ? | - | - | - | 12µM
COc1ccccc1NC(=O)c1cnc(SCC(=O)N2CCCc3ccccc32)n(C)c1=O | - | . | - | . | . | .
CCN(CC)S(=O)(=O)c1ccc2oc(C(=O)N(C)Cc3ccccc3)c(C)c2c1 | - | . | - | . | . | .
Cc1ccc(S(=O)(=O)Nc2cc(C)c(O)cc2C)cc1 | -76 | - | - | - | - | -
O=C(/C=C/c1ccc2ccccc2n1)N1CCN(S(=O)(=O)c2ccccc2F)CC1 | -97 | ? | - | - | ? | ?
CNC(=S)N(Cc1cccs1)Cc1cc2cc(OC)ccc2[nH]c1=O | - | 7.4µM | - | - | - | ?
CCN1CCN(Cc2c(O)ccc3c2O/C(=C\C=C\c2ccccc2)C3=O)CC1 | ? | ? | 35.5µM | - | ? | 1.65µM
COc1cc2c(cc1OC)C(CNC(=O)C=Cc1ccccc1)C2 (stereo unspecified) | - | . | . | . | . | .
O=C(Nc1cnn(Cc2c(Cl)cccc2Cl)c1)c1ccc([N+](=O)[O-])cc1 | - | 13µM | - | - | ? | ?
CCOC(=O)C1(C)CCCCCN1C(=O)c1ccc(C(=O)OC)cc1 (stereo unspecified) | - | . | . | . | . | .
Cc1ccc(S(=O)(=O)N2CCN(C(=O)c3ccc(-n4cncn4)c([N+](=O)[O-])c3)CC2)cc1C | - | 7.4µM | - | - | - | ?
Fc1cccc(/C=N/n2c(C3CCCCC3)n[nH]c2=S)c1 | - | - | - | - | - | -
COc1c(C)cc(Br)cc1C(=O)Nc1ccccc1N1CCN(C(=O)c2ccccc2)CC1 | - | - | - | - | ? | ?
CC1(C)Cc2ccccc2C2=C(C(=O)N3CCCCCC3)C(=O)C(=O)N21 | - | - | - | - | - | -
COc1ccc(-n2c(-c3ccc(Br)cc3)nc(=S)c3c2CCCC3)cc1 | - | ? | ? | - | - | -
CC1CCN(S(=O)(=O)c2cn(CC(=O)Nc3ccc(F)c(Cl)c3)c(=O)c3ccccc23)CC1 | -63 | . | - | . | . | .
COCCN(C(=O)COC(=O)CCOc1ccccc1)c1c(N)n(Cc2ccccc2)c(=O)[nH]c1=O | - | - | - | - | - | -
CC(=O)C(C(=O)Nc1c(C)cccc1C)N(C(=O)Cc1ccc([N+](=O)[O-])cc1)c1ccccc1 (stereo unspecified) | - | . | . | . | . | .
